Test results reported in PubChem BioAssay (NCATS).
Results filed as inconclusive are left out. The source made the active and inactive calls. The call rests on the fitted dose curve; in most records, active means well fitted inhibition curve with a large enough effect; inconclusive means small, poorly fitted or top-dose-only effect; inactive means flat fitted curve, though single readings scatter.

Experiments:
[1] = test system: PC49; test: qHTS profiling for inhibitors of Plasmodium falciparum proliferation (AID 504749);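 further: 0% = DMSO vehicle and full inhibition = artemisinin control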; conditions: P. falciparum in erythrocytes, SYBR Green DNA, 72 h; series mostly up to 28.7 µM
In short: (§1)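 Parasite proliferation within erythrocytes, 72 h exposure. Endpoint: SYBR Green I fluorescence after overnight lysis at room temperature. Controls: 0.29 uM artemisinin, DMSO.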

[2] = test system: SC27B; test: as above; conditions: P. falciparum in erythrocytes, SYBR Green DNA, 72 h; series mostly up to 28.7 µM
In short: as §1

[3] = test system: TAB109; test: as above; conditions: P. falciparum in erythrocytes, SYBR Green DNA, 72 h; series mostly up to 28.7 µM
In short: as §1

[4] = test system: TAB113; test: as above; conditions: P. falciparum in erythrocytes, SYBR Green DNA, 72 h; series mostly up to 28.7 µM
In short: as §1

[5] = test system: TAB165; test: as above; conditions: P. falciparum in erythrocytes, SYBR Green DNA, 72 h; series mostly up to 28.7 µM
In short: as §1

[6] = test system: W2; test: as above; conditions: P. falciparum in erythrocytes, SYBR Green DNA, 72 h; series mostly up to 28.7 µM
In short: as §1

[7] = test system: CRL-7250; test: Cytotoxic Profiling of Annotated Libraries Using Quantitative High-Throughput Screening (AID 1296008); conditions: Five cell lines viability, CellTiter-Glo ATP luminescence, 48-72 h; hits give low values; on max response: on the % scale 0 is the no-effect control and ±100 the full control effect
In short: (§2)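 Compounds were pin-transferred onto cells and incubated 48 or 72 hr at 37 degree Celsius, 95% humidity. CellTiter-Glo was added, plates sat 10 min at room temperature, then ATP-coupled luminescence was imaged as the viability read-out.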

[8] = test system: HEK293; test: as above; conditions: Five cell lines viability, CellTiter-Glo ATP luminescence, 48-72 h; hits give low values
In short: as §2

[9] = test system: HaCat; test: as above; conditions: Five cell lines viability, CellTiter-Glo ATP luminescence, 48-72 h; hits give low values
In short: as §2

[10] = test system: KB-3-1; test: as above; conditions: Five cell lines viability, CellTiter-Glo ATP luminescence, 48-72 h, hits give low values
In short: as §2

[11] = test system: NIH3T3; test: as above; conditions: Five cell lines viability, CellTiter-Glo ATP luminescence, 48-72 h; hits give low values
In short: as §2

[12] = test system: HEK293T; test: qHTS assay to identify novel small-molecules to repurpose for Merkel cell carcinoma treatment (AID 1296009); conditions: MCC and control cell lines, CellTiter-Glo viability, 72 h; at 44.8 µM (top of the series) unless noted
In short: (§3)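 qHTS format: cells treated with library compounds in DMSO across 8 (NPC) or 11 (MIPE) concentrations. Readout after 72 hr at 37 degree celsius was CellTiter-Glo luminescence.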

[13] = test system: MCC-13; test: as above; conditions: MCC and control cell lines, CellTiter-Glo viability, 72 h; series mostly up to 46 µM
In short: as §3

[14] = test system: MCC-26; test: as above; conditions: MCC and control cell lines, CellTiter-Glo viability, 72 h; series mostly up to 46 µM
In short: as §3

[15] = test system: MKL-1; test: as above; conditions: MCC and control cell lines, CellTiter-Glo viability, 72 h; series mostly up to 46 µM
In short: as §3

[16] = test system: MKL-2; test: as above; conditions: MCC and control cell lines, CellTiter-Glo viability, 72 h; series mostly up to 46 µM
In short: as §3

[17] = test system: UISO; test: as above; conditions: MCC and control cell lines, CellTiter-Glo viability, 72 h; series mostly up to 46 µM
In short: as §3

[18] = test system: WaGa; test: as above; conditions: MCC and control cell lines, CellTiter-Glo viability, 72 h; series mostly up to 46 µM
In short: as §3

[19] = test system: NIH3T3; test: as above; conditions: MCC and control cell lines, CellTiter-Glo viability, 72 h; at 44.8 µM (top of the series) unless noted
In short: as §3
Further: nearly all actives have a fitted effect of over 60% in size.

C[N+](C)(C)CC[N+]1(C)Cc2c(Cl)c(Cl)c(Cl)c(Cl)c2C1
inactive: Potency [1] | Potency [2] | Potency [3] | Potency [4] | Potency [5] | Potency [6] | max response [7] -7.06% | outcome [8] | max response [9] -6.5% | max response [10] 9.08% | max response [11] 3.9% | outcome [12] | outcome [13] | outcome [14] | outcome [15] | outcome [16] | outcome [17] | outcome [18]

Cc1ccsc1/C=C/C1=NCCCN1C
inactive: max response [7] 3.4% | max response [8] -1.17% | max response [9] 3.54% | max response [10] -0.196% | outcome [11] | outcome [13] | outcome [14] | outcome [15] | outcome [16] | outcome [19] | outcome [17] | outcome [18]

CCN(CC)S(=O)(=O)c1ccc(C(=O)O)cc1
inactive: Potency [1] | Potency [2] | Potency [3] | Potency [4] | Potency [5] | Potency [6] | max response [7] -2.94% | outcome [8] | max response [9] 1.67% | max response [10] 7.96% | max response [11] -6.52% | outcome [12] | outcome [13] | outcome [14] | outcome [15] | outcome [16] | outcome [17] | outcome [18]

C[C@@H](N)C(=O)O
inactive: Potency [1] | Potency [2] | Potency [3] | Potency [4] | Potency [5] | Potency [6] | max response [7] 0.494% | outcome [8] | max response [9] -6.96% | max response [10] -23.1% | max response [11] -0.0264% | outcome [12] | outcome [13] | outcome [14] | outcome [15] | outcome [16] | outcome [17] | outcome [18]

O=C1c2ccccc2S(=O)(=O)N1CCCCN1CCN(c2ncccn2)CC1
inactive: Potency [1] | Potency [2] | Potency [3] | Potency [4] | Potency [5] | max response [7] -12.2% | max response [8] -4.06% | max response [9] -10.1% | max response [10] -5.25% | outcome [11] | outcome [13] | outcome [14] | outcome [15] | outcome [16] | outcome [19] | outcome [17] | outcome [18]

NS(=O)(=O)c1cc(C2(O)NC(=O)c3ccccc32)ccc1Cl (stereo unspecified)
inactive: max response [7] -0.145% | max response [8] -4.45% | max response [9] 3.24% | max response [10] -1.8% | outcome [11] | outcome [13] | outcome [14] | outcome [15] | outcome [16] | outcome [19] | outcome [17] | outcome [18]

O=C(Cn1ccnc1[N+](=O)[O-])NCCO
inactive: Potency [1] | Potency [2] | Potency [3] | Potency [4] | Potency [5] | Potency [6] | max response [7] 1.72% | outcome [8] | max response [9] 0.0021% | max response [10] 0.623% | max response [11] 4.22% | outcome [12] | outcome [13] | outcome [14] | outcome [15] | outcome [16] | outcome [17] | outcome [18]

O=C(O)/C=C/c1ccc(Cn2ccnc2)cc1
inactive: max response [7] -1.04% | max response [8] -1.65% | max response [9] 4.76% | max response [10] 2.2% | outcome [11] | outcome [13] | outcome [14] | outcome [15] | outcome [16] | outcome [19] | outcome [17] | outcome [18]

O=C(O)c1ccccc1C(=O)Nc1ccc(S(=O)(=O)Nc2nccs2)cc1
inactive: Potency [1] | Potency [2] | Potency [3] | Potency [4] | Potency [5] | Potency [6] | max response [7] -2.05% | outcome [8] | max response [9] -2.6% | max response [10] 5.93% | max response [11] -7.95% | outcome [12] | outcome [13] | outcome [14] | outcome [15] | outcome [16] | outcome [17] | outcome [18]

CC(=O)Nc1ccc(OCCOCCOc2ccc(NC(C)=O)cc2)cc1
inactive: Potency [1] | Potency [2] | Potency [3] | Potency [4] | Potency [5] | Potency [6] | max response [7] 0.416% | outcome [8] | max response [9] 3.25% | max response [10] -2.03% | max response [11] 4.13% | outcome [12] | outcome [13] | outcome [14] | outcome [15] | outcome [16] | outcome [17] | outcome [18]

CCCOC(=O)c1ccc(N)cc1
inactive: Potency [1] | Potency [2] | Potency [3] | Potency [4] | Potency [5] | Potency [6] | outcome [7] | outcome [8] | max response [9] -1.1% | max response [10] 1.99% | max response [11] -2.69% | outcome [12] | outcome [13] | outcome [14] | outcome [15] | outcome [16] | outcome [17] | outcome [18]

C[N+](C)(C)CC(O)CC(=O)[O-] (stereo unspecified)
inactive: max response [7] -9.06% | max response [8] -5.18% | max response [9] 4.86% | max response [10] -5.76% | outcome [11] | outcome [13] | outcome [14] | outcome [15] | outcome [16] | outcome [19] | outcome [17] | outcome [18]

CCCCCCCCCCCCCCCCN
inactive: Potency [1] | Potency [2] | Potency [3] | Potency [5] | Potency [6] | max response [7] -3.5% | outcome [8] | max response [9] -13.8% | max response [10] 5.46% | max response [11] -1.53% | outcome [12] | outcome [13] | outcome [14] | outcome [15] | outcome [16] | outcome [17] | outcome [18]

NS(=O)(=O)c1cc(-c2nn[nH]n2)c(NCc2cccs2)cc1Cl
inactive: Potency [1] | Potency [2] | Potency [3] | Potency [4] | Potency [5] | Potency [6] | max response [7] 1.54% | outcome [8] | max response [9] -8.31% | max response [10] -9.88% | max response [11] -0.0304% | outcome [12] | outcome [13] | outcome [14] | outcome [15] | outcome [16] | outcome [17] | outcome [18]
